GLD-1 TGE inh – GLD-1-TGE RNA interaction inhibition (C. elegans). inhibition, % at 5.96 µM. purified GLD-1 + fluorescein TGE RNA, fluorescence polarization. AID 2280. Q17339. hit rate 0.44% among 320,000;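 active = percent inhibition above a per-plate cutoff, the plate mean of test compounds plus 3 SD, cut at about 30% in these data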;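 also: 0% = DMSO wells with GLD-1 and probe and 100% = wells lacking GLD-1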
MEX-5 binding – C. elegans MEX-5 TCR-2 RNA binding activity | activity score (negative = inhibition of binding), % at 10 µM | AID 1832 | hit rate 0.38% among 300,000 | MEX-5/FITC-TCR2 RNA binding, fluorescence polarization; hits give low values | Q9XUB2;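 active = inhibition past about -25% in most replicates, and total fluorescence under double the plate's negative control median, limit read from the data; inconclusive = replicates evenly split on the limit, or fluorescence at least double controls; inactive = too little inhibition in most replicates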;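 also: 0% = DMSO and -100% = 5 µM competing unlabeled TCR2 RNA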
EBV gp42 block – blocks Epstein-Barr virus glycoprotein 42 binding. Q1HVG2. Fluorescence polarization binding assay, mP read-out. inhibition, % (tested at 21.74 µM). hit rate 0.42% among 220,000. AID 1085; in the data active = inhibition above about 50%
Target sequence (Q1HVG2 whole entry, looked up): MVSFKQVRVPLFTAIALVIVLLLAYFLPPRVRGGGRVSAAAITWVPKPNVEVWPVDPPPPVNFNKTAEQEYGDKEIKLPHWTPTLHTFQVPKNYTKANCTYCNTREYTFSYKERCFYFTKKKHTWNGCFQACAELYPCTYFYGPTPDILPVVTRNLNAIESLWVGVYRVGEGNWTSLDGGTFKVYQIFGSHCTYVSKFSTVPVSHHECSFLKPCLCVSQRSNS
MCL1-BIM inh – inhibitors of human MCL1 binding to BIM-BH3 peptide. Q07820. GST-MCL1 / FITC-Bim-BH3 fluorescence polarization. hit rate 0.68% among 320,000. inhibition, % at 10.9 µM;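 active = inhibition above the mean inhibition of all tested compounds plus 3 SD, set per campaign, cut at about 40% in these data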;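 also: 0% = DMSO wells and 100% = unlabeled Bim-BH3 peptide control; higher means more loss of mP so more displacement of Bim peptide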
BCLXL inh – inhibitors of human Bcl-xL | hit rate 0.7% among 320,000 | inhibition, % at 10.9 µM | GST-Bcl-xL / FITC-Bim BH3 peptide fluorescence polarization | Q07817 | AID 2129;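 active = inhibition above the mean of all tested compounds plus 3 SD, cutoff set per campaign, cut at about 30% in these data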;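 also: 0% = DMSO wells and 100% = unlabeled Bim-BH3 peptide competitor; inhibitors lower millipolarization by displacing the labeled peptide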
Target sequence (Q07817 whole entry, looked up): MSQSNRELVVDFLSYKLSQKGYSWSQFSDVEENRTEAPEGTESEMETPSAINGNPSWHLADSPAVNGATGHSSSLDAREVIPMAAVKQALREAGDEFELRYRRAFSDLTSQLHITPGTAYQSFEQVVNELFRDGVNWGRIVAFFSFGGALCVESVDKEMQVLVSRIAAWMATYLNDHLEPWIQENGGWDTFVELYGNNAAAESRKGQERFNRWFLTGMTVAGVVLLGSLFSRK
E coli Lon inh – inhibits E. coli Lon protease. P0A9M0. purified E. coli Lon protease, fluorescence polarization. inhibition, % at 7.94 µM. hit rate 0.42% among 360,000. AID 602123; in the data active = inhibition above about 13%, passing the limit was not always enough;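 also: 0% = enzyme with probe and DMSO and 100% = no enzyme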
Bcl-xL conf – counter-screen for MCL1 inhibitors: confirmation of human Bcl-xL inhibitors. GST-Bcl-xL / FITC-Bim BH3 peptide FP binding. shares compounds with MCL1-BIM inh. inhibition, % at 10.9 µM. hit rate 54% among 1,700;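 active = inhibition above a cutoff equal to the mean inhibition of all tested compounds plus 3 SD, cut at about 30% in these data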;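 also: 0% = DMSO wells and 100% = unlabeled Bim BH3 control peptide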
MCL1 inh confirm – confirmation of human MCL1 and BIM-BH3 interaction inhibitors; hit rate 61% among 1,700; shares compounds with MCL1-BIM inh; inhibition, % at 10.9 µM; AID 2168; GST-MCL1 / FITC-Bim-BH3 fluorescence polarization;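 active = inhibition above the average of all tested compounds plus 3 SD, cut at about 40% in these data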;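 also: 0% = DMSO wells and 100% = unlabeled Bim-BH3 control peptide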
Active calls of the source: *; u = inconclusive; x = not tested or not shown; + = active, no number. Shown are actives, neighbours in structure and some others; about 1.4% of the full set was active somewhere.

SMILES	GLD-1 TGE inh	MEX-5 binding	EBV gp42 block	MCL1-BIM inh	BCLXL inh	E coli Lon inh	Bcl-xL conf	MCL1 inh confirm
CS(=O)(=O)c1ccc(C(=O)NNC(=O)c2ccccc2-n2cccc2)cc1	2	x	x	0	4	-17	x	x
CN1CCc2c(sc(N)c2C(N)=O)C1	7	-14	29	65*	60*	-7	22	7
CCOC(=O)c1cc(C#N)c(SCC(=O)c2cc(C#N)c(SC)nc2C)[nH]c1=O	77*	-5	22	117*	103*	-4	21	18
N#C/C(=C\c1ccc(O)c(O)c1)C(=O)Nc1cccc2ncccc12	-31	6	x	71*	18	-45	33*	69*
COc1cccc(C2=CC(c3ccc(C)cc3)n3ncnc3N2)c1 (centres undefined)	57*	4	22	60*	55*	x	30	42*
CCOC(=O)c1c(C)[nH]c(C2=NNC(=Nc3ccc(OCC)cc3)SC2)c1C	17	x	10	70*	77*	-7	21	13
COc1ccccc1CCNC(=O)C(=O)NCC1OCCN1S(=O)(=O)c1ccc(F)cc1 (centres undefined)	-9	-2	x	1	3	-3	x	x
O=C(NCc1ccncc1)C(=O)Nc1ccc2c(c1)OCO2	3	2	-4	4	8	0	x	x
COc1ccc(C(CC(=O)N2CCCC2)c2c(OC)cc(OC)c3c(-c4ccccc4)cc(=O)oc23)cc1 (centres undefined)	-5	4	82*	43*	4	-3	8	34
O=C(CC1Nc2ccccc2NC1=O)NCCc1ccccc1 (centres undefined)	-4	3	2	4	9	3	x	x
Cc1ccc(C(=O)Nc2c(-c3ccc(Cl)cc3)[nH][nH]c2=O)cc1	x	x	x	x	x	-2	x	x
CCOC(=O)C/C(C)=N/NC(=O)CNc1cccc(Cl)c1C	1	2	3	43*	6	5	1	2
CC(Sc1nnc(Cc2ccccc2)o1)C(=O)NC1(C#N)CCCCC1 (centres undefined)	4	x	x	x	x	-5	x	x
O=C(COc1ccc([N+](=O)[O-])cc1)NN=C1CCCC1	3	-2	-1	0	3	-7	x	x
Cc1cccc(-c2cccc(NC(=O)C3CCCN(C(=O)c4cccnc4)C3)c2)c1 (centres undefined)	x	1	x	x	x	-4	x	x
CCOc1ccccc1O[C@H](c1ccccc1)[C@H]1CNCCO1	-1	2	x	-1	5	37	x	x
O=C(CSc1nc(C2CC2)nc2ccccc12)N1c2ccccc2Sc2ccc(C(F)(F)F)cc21	7	2	-10	47*	2	-9	11	14
Nc1ccc(S(=O)(=O)Nc2nc3ccccc3o2)cc1	3	-3	x	45*	16	-12	28	47*
Cc1cccc(NS(=O)(=O)c2ccc(C)c(C(=O)NCCCN3CCOCC3)c2)c1	x	x	x	x	x	10	x	x
Cc1ccc2[nH]c(=O)c(C3C(C#N)=C(N)Oc4c3ccc3cccnc43)cc2c1 (centres undefined)	-1	2	-2	44*	13	0	37*	58*
CC1OC(O[C@H]2CC[C@]3(C)C4C=C[C@]56OC[C@@]7(CC[C@@H](C)[C@H](C)C75)[C@H](O)C[C@@]6(C)[C@]4(C)CC[C@H]3C2(C)C)C(OC2OC(CO)C(O)C(O)C2OC2OCC(O)C(O)C2O)C(O)C1O (some centres undefined)	x	-1	6	x	x	x	x	x
O=C(OCCN1C(=O)c2cccc3c(N4CCOCC4)ccc(c23)C1=O)c1ccc(Cl)cc1Cl	73*	u	144*	63*	39*	-50	-3	-2
Cc1ccc(S(=O)(=O)c2nc(Cc3ccccc3)oc2N2CCOCC2)cc1	3	x	x	58*	15	-8	14	79*
CCN1CCN(C(CNS(=O)(=O)c2ccc(F)cc2)c2cccnc2)CC1 (centres undefined)	6	1	x	1	4	-2	x	x
CCCCC(=O)OCC(=O)C1(O)Cc2c(O)c3c(c(O)c2C(OC2CC(NC(=O)C(F)(F)F)C(O)C(C)O2)C1)C(=O)c1c(OC)cccc1C3=O (centres undefined)	x	x	x	x	x	141	x	x

Compound activity from PubChem.
